Only some compounds are listed: those with a hit (about 3.9% of all), similar ones and a draw of the others.
USP2a block: blocks human ubiquitin-specific protease USP2a; 330,000 tested, 0.01% active; USP2 core, Ub-CHOP2 coupled fluorogenic reporter, 485/531; Potency, µM (series often up to 38.3 µM), most hits filed as inhibitors; AID 463254
Target sequence (O75604 whole entry, looked up): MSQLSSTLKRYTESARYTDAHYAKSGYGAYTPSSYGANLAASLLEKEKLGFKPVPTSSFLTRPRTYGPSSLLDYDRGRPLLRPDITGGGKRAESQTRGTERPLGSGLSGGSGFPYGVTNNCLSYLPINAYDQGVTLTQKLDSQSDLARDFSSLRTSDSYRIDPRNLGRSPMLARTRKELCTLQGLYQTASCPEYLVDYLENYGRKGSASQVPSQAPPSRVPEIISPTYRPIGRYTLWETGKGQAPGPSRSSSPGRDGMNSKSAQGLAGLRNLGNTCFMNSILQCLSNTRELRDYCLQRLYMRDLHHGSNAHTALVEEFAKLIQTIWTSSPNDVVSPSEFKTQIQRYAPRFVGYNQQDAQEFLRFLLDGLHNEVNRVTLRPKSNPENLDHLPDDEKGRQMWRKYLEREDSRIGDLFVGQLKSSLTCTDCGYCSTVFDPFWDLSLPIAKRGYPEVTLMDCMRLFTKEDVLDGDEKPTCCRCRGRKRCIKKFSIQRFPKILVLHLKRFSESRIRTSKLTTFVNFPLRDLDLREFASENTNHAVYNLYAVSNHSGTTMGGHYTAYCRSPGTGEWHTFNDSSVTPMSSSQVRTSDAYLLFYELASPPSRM
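Deubiquitinase activity read as fluorescence (485/531 nm) after Ub-CHOP2 cleavage activates the enterokinase reporter on its substrate; USP2 core 10nM, Ub-CHOP2 and substrate 25nM each, 30min compound preincubation then 60min RT; data normalized to NEM, curves fitted.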
D1 ag: agonists of human D1 dopamine receptor; P21728; HEK293 T-REx D1 cells, calcium flux, agonist mode; activation, % at 2 µM; 360,000 tested, 1% active; AID 504660; in the data active = activation above about 30%
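Agonism was scored from calcium flux recorded over 180 s (1 read/s) after pintool compound addition, following a 10-cycle baseline. Cells were inducible force-coupled HEK293 TREx D1, plated overnight at 30 C and loaded with no-wash calcium dye.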
GALK inhibitor: blocks human galactokinase activity; P51570; Purified GALK, Kinase-Glo residual ATP luminescence; Potency, µM (doses to about 57.5 µM), usual class: inhibitors; 270,000 tested, 0.007% active; AID 1868
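Quantitative HTS: GALK 5 nM, ATP 35 uM, galactose 100 uM, 1 h room temperature, then luciferase-based ATP detection.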
D1 PAM: enhances dopamine response at the human D1 receptor. 360,000 tested, 0.036% active. HEK293 TREx D1 cells, calcium flux, dopamine EC20 potentiation. potentiation, % at 10 µM; in the data active = potentiation above about 30%
D1 antag: antagonists of human D1 dopamine receptor. P21728. HEK293 TREx D1 cells, calcium flux, dopamine EC80; active compounds read low. activity change, negative = inhibition, % at 10 µM. 360,000 tested, 3.2% active; in the data active = activity change below about -30%
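Kinetic fluorescence of a calcium dye serves as the read-out. D1-expressing Hek293 Trex cells, induced overnight at 30 C, are exposed to compound for 180 s before an EC80 dopamine addition, then read 180 s further.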
Eya2 phos inh: blocks the phosphatase activity of human Eya2. O00167. recombinant Eya2, OMFP fluorescence dephosphorylation (OMFP is methylfluorescein phosphate). Potency, µM (series often up to 76.9 µM), most hits filed as inhibitors. 330,000 tested, 0.006% active
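Eya2 (0.2 uM) preincubated 10 min at ambient with compound, then OMFP substrate added at 50 uM; 10 min reaction in 50 mM HEPES pH 7.5, 50 mM NaCl, 5 uM MgCl2, 0.05% BSA, 1 mM DTT. Fluorescence read at Ex 485/Em 525 nm.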
A number is an active result; 0 = inactive; ? = inconclusive; - = no result shown; ! = not active in a repeat. Unless noted, calls come from the whole dose curve; as a rule, active = well fitted inhibition curve with a large enough effect; inconclusive = small, poorly fitted or top-dose-only effect, or effect the other way; inactive = flat fitted curve, though single readings scatter.

SMILES | USP2a block | D1 ag | GALK inhibitor | D1 PAM | D1 antag | Eya2 phos inh
Cc1cc(=O)n2nc(N3CCCC(C(=O)NCCc4ccccc4)C3)sc2n1 (configuration not stated) | 0 | 0 | 0 | 0 | 0 | 0
Cc1sc2ncn(CC(=O)Nc3ccc(C(C)C)cc3)c(=O)c2c1S(=O)(=O)N1CCN(c2ncccn2)CC1 | - | 0 | - | 0 | -61 | -
COc1ccccc1CNC(=O)CN(c1cccc([N+](=O)[O-])c1)S(C)(=O)=O | 0 | 0 | 0 | 0 | -35 | 0
Cc1nc2nc(NC(=O)c3ccccc3F)[nH]n2c(=O)c1Cl | - | 0 | - | 0 | 0 | -
CCN(CC(=O)Nc1c(F)cccc1F)C(=O)Cn1[nH]c(=O)c2ccccc2c1=O | 0 | 0 | - | 0 | -50 | 0
Cc1ccc(C)c(NC(=O)c2nc(S(=O)(=O)Cc3ccc(F)cc3)ncc2Cl)c1 | - | 0 | - | 0 | -37 | -
COc1cccc2sc(N(CCCN(C)C)C(=O)c3sc4ccccc4c3Cl)nc12 | 0 | 0 | 0 | 0 | -73 | 0
CC(C)(C)NCC(O)COc1ccccc1C1CCCC1 (configuration not stated) | 0 | 31 | - | 0 | 0 | 0
COc1ccc(C(C)NC(=S)NCc2ccc(F)cc2)cc1 (configuration not stated) | 0 | 0 | 0 | 0 | 0 | 0
N#CC(c1ccc(Cl)cc1)c1ccc2c(C(F)(F)F)cc(C(F)(F)F)nc2n1 (configuration not stated) | 0 | 0 | 0 | 31.6 | 0 | 0
Cc1cn2c(=O)cc(COC(=O)COc3ccccc3C)nc2s1 | - | 0 | - | 0 | -30 | -
Fc1ccc(CSc2ncnc3c2oc2ccccc23)cc1 | 0 | 0 | 0 | 0 | 0 | 0
CC(=O)N1CCCc2cc(S(=O)(=O)N3CCCC(C(=O)Nc4ccccc4C)C3)ccc21 (configuration not stated) | 0 | 0 | 0 | 0 | -37 | 0
CCOc1ccc(N2CC(O)(c3ccc(F)cc3)[N+]3=C2CCCC3)cc1 (configuration not stated) | 0 | 0 | 0 | 0 | -44 | 0
O=C(O)C1=CC(=C(c2ccc(O)c(C(=O)O)c2)c2ccc(O)c(C(=O)O)c2)C=CC1=O | 1.1µM | 0 | - | 0 | 0 | ?
CCCCCC[N+](C)(C)CC/C=C1/c2ccccc2Sc2ccc(Cl)cc21 | 0 | 0 | 0 | 0 | -38.3 | 0
COc1ccc(CC(=O)OCC(=O)N2CCN(S(=O)(=O)c3ccc(C)cc3C)CC2)cc1 | 0 | 0 | - | 0 | -89.9 | 0
CCOC(=O)c1ccc(N2C(=O)c3[nH]nc(-c4ccccc4)c3C2c2ccc(CC)cc2)cc1 (configuration not stated) | - | 0 | - | 0 | 0 | -
O=C(NC(=S)Nc1ccc(N2CCCC2)cc1)c1ccccc1[N+](=O)[O-] | 0 | 0 | 0 | 0 | -72 | 0
CCc1nn(CC(=O)N2CCCCC2)c(=O)c2cc3occc3n12 | - | 0 | - | 0 | 0 | -
O=C(CSc1nc2c(cnn2-c2ccc(F)cc2)c(=O)[nH]1)Nc1ccc(Br)cc1 | - | 0 | - | 0 | 0 | -
CC1(C)CC(=O)C2=C(C1)Nc1ccccc1S2 | 0 | 0 | 0 | 0 | 0 | 0
Cc1ccc(S(=O)(=O)Nc2cccnc2)cc1C | 0 | 0 | 0 | 0 | 0 | 0
COc1ccccc1OCC(O)CN1CCN(C(=O)c2ccccc2)CC1 (configuration not stated) | 0 | 0 | 0 | 0 | -36 | 0
O=C(Nc1nc2ccc(F)cc2s1)c1nc(S(=O)(=O)Cc2ccccc2F)ncc1Cl | - | 0 | - | 0 | -34 | -
SMILES | USP2a block | D1 ag | GALK inhibitor | D1 PAM | D1 antag | Eya2 phos inh
Cc1ccccc1N=Nc1c(O)n(C)c2ccccc12 | 0 | 0 | 0 | 0 | -39.0 | 0
CCOC(=O)c1[nH]c2c(c1Cc1ccccc1)C(=O)CC(c1ccc(Cl)cc1)C2 (configuration not stated) | - | 0 | - | 0 | 0 | -
O=C(Nc1cccc(C(F)(F)F)c1)c1cc(-c2ccc3c(c2)OCCO3)on1 | - | 0 | - | 0 | 0 | -
C=CCC1=C/C(=C\c2c(N)n3nc(CC(=O)N4CCCC4)sc3nc2=O)C=C(OC)C1=O | 0 | 109.1 | 0 | 0 | 0 | 0
CN(Cc1ccccc1)C(=O)c1ccc2c(c1)N(Cc1ccccc1Cl)C(=O)c1ccccc1S2 | - | 0 | - | 0 | 0 | -
NC1=NC(=O)/C(=C/c2ccsc2)S1 | 0 | 0 | 0 | 0 | -33.5 | 0
O=C1/C(=C/c2ccc(O)c(O)c2)SC(=S)N1Nc1ccccc1 | 0 | 48.0 | 0 | 0 | 0 | 0
c1ccc(CN(Cc2ccccc2)Cc2nnc(-c3cc4ccccc4[nH]3)o2)cc1 | - | 0 | - | 0 | 0 | -
Brc1cccc(-c2nnc(CN3CCN(c4ccccn4)CC3)o2)c1 | - | 0 | - | 0 | 0 | -
O=C(C1=NN(c2ccccc2)C2C(=O)N(c3cccc(Cl)c3)C(=O)C12)c1ccccc1 (configuration not stated) | 0 | 104 | 0 | 0 | 0 | 0
COc1ccc(NC(=O)CCCNS(=O)(=O)c2cccs2)cc1 | 0 | 0 | 0 | 0 | 0 | 0
COc1cc(C(=O)NCCCN2CCCC2=O)ccc1OCc1ccc(Cl)cc1Cl | 0 | 38 | - | 0 | 0 | 0
COCC1CCCCN1C(=O)c1ccc2oc(CCc3ccccc3)nc2c1 (configuration not stated) | 0 | 0 | 0 | 0 | 0 | 0
O=[N+]([O-])c1ccc(Nc2ccc(Cl)cc2)nc1 | 0 | 0 | 0 | 0 | 0 | 0
Clc1ccccc1OCCN1CCC(Cc2ccccc2)CC1 | 0 | 0 | 0 | 0 | -42.2 | 0
CCOC(=O)c1nn2c(C(F)(F)F)cc(-c3ccc(C)cc3)nc2c1Cl | - | 0 | - | 0 | 0 | -
Nc1cc(=O)[nH]c2nnc(SCC(=O)Nc3cccc4ccccc34)n12 | 0 | 0 | 0 | 0 | -45.3 | 0
CCOC(=O)c1nn2c(C(F)(F)F)cc(-c3ccc(OC)cc3)nc2c1Br | 0 | 34.8 | 0 | 0 | 0 | 0
COc1ccc(C2c3c(oc4ccc(F)cc4c3=O)C(=O)N2Cc2ccc3c(c2)OCO3)cc1 (configuration not stated) | - | 0 | - | 0 | 0 | -
CCOC(=O)CC(NS(=O)(=O)c1ccc2[nH]c3c(c2c1)CCCC3)c1ccccc1Cl (configuration not stated) | - | 0 | - | 0 | 0 | -
O=C(Nc1ccc(F)cc1)Nc1csc2c1CCCC2 | - | 0 | - | 0 | -32 | -
CCc1nnc(NC(=O)c2nc(S(=O)(=O)Cc3ccccc3)ncc2Cl)s1 | 0 | 0 | 0 | 0 | 0 | 0
COc1cc(Nc2cc(C)nc3ncnn23)cc(OC)c1 | 0 | 0 | 0 | 0 | 0 | 0
COc1cc(N=c2ssnc2Cl)cc(OC)c1 | 0 | 0 | 0 | 0 | 0 | 0
O=C(COc1ccc(Cl)cc1)OCC(=O)c1ccc[nH]1 | 0 | 0 | - | 0 | 0 | 0
CCOc1ccc(CC(=O)Nc2c(C(=O)c3ccc(C)cc3)oc3ccccc23)cc1OCC | - | 0 | - | 0 | 0 | -
